Data taken from PubChem BioAssay AID1159580 (chemical genetic matrix, 2015).
“And” between values parts separate entries of the source, which are not always exact repeats. Equal entries are not always repeated. Screen size: about 5,500 compounds; about 2,000 (36%) were called active. Not shown: some 18% with an inconclusive outcome. Cut-off read from the data, not from the text of the source: active = normalized growth mostly below about 0.91 (no sharp cut-off); inconclusive = no clear call, values can overlap the other calls; inactive = mostly above about 0.92. Some of the results follow.

Test: chemical genetic growth profiling, strain panel (AID 1159580);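 note: tested at 20 µM; growth read once vehicle control cultures reached saturation at 30 °C; 1 = growth at the plate median or of vehicle wells; lower values mean less growth of the strain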
Details: growth OD

Measured: normalized growth

CCCCC[C@H]1C(=O)O[C@H](C)[C@H](NC(=O)c2cccc(NC=O)c2O)C(=O)O[C@@H](C)[C@@H]1OC(=O)CC(C)C
0.875 (inactive) and 0.859 (active): S. cerevisiae deletion strains, locus YJL095W, strain BCK1, stronger effect = lower value
inactive: S. cerevisiae deletion strains, locus YBR021W, strain FUR4, stronger effect = lower value 0.965 | S. cerevisiae deletion strains, locus YBR229C, strain ROT2, stronger effect = lower value 0.949 | S. cerevisiae deletion strains, locus YCL029C, strain bik1, stronger effect = lower value 0.922 | S. cerevisiae deletion strains, locus YDL074C, strain BRE1, stronger effect = lower value 0.797 | S. cerevisiae deletion strains, locus YDL101C, strain DUN1, stronger effect = lower value 0.936 | S. cerevisiae deletion strains, locus YDL185W, strain tfp1, stronger effect = lower value 0.919 | S. cerevisiae deletion strains, locus YDR101C, strain arx1, stronger effect = lower value 0.93 | S. cerevisiae deletion strains, locus YDR162C, strain NBP2, stronger effect = lower value 0.905 | S. cerevisiae deletion strains, locus YDR502C, strain sam2, stronger effect = lower value 0.939 | S. cerevisiae deletion strains, locus YEL061C, strain CIN8, stronger effect = lower value 0.936 | S. cerevisiae deletion strains, locus YER110C, stronger effect = lower value 0.979 | S. cerevisiae deletion strains, locus YER155C, strain BEM2, stronger effect = lower value 0.978 | S. cerevisiae deletion strains, locus YGL248W, strain PDE1, stronger effect = lower value 0.912 | S. cerevisiae deletion strains, locus YHR030C, strain SLT2, stronger effect = lower value 0.947 and 0.873 | S. cerevisiae deletion strains, locus YHR079C, strain IRE1 (second series), stronger effect = lower value 0.943 | S. cerevisiae deletion strains, locus YHR079C, strain IRE1, stronger effect = lower value 0.863 | S. cerevisiae deletion strains, locus YHR094C, strain hxt1, stronger effect = lower value 0.933 | S. cerevisiae deletion strains, locus YIL066C, strain RNR3, stronger effect = lower value 0.88 | S. cerevisiae deletion strains, locus YIL073C, strain SPO22, stronger effect = lower value 0.844 | S. cerevisiae deletion strains, locus YIR030C, strain dcg1, stronger effect = lower value 0.946 | S. cerevisiae deletion strains, locus YJL134W, strain LCB3, stronger effect = lower value 0.932 | S. cerevisiae deletion strains, locus YJL168C, strain set2, stronger effect = lower value 0.933 | S. cerevisiae deletion strains, locus YJL187C, strain SWE1 (second series), stronger effect = lower value 0.889 | S. cerevisiae deletion strains, locus YJR066W, strain TOR1, stronger effect = lower value 0.861 | S. cerevisiae deletion strains, locus YKL068W, stronger effect = lower value 1.02 | S. cerevisiae deletion strains, locus YKL085W, strain MDH1 (second series), stronger effect = lower value 0.961 | S. cerevisiae deletion strains, locus YKL085W, strain MDH1, stronger effect = lower value 0.961 | S. cerevisiae deletion strains, locus YKL190W, strain CNB1, stronger effect = lower value 0.933 | S. cerevisiae deletion strains, locus YKR001C, strain vps1, stronger effect = lower value 0.922 | S. cerevisiae deletion strains, locus YLR039C, strain RIC1, stronger effect = lower value 0.933 | S. cerevisiae deletion strains, locus YLR058C, strain SHM2, stronger effect = lower value 0.932 | S. cerevisiae deletion strains, locus YLR102C, strain apc9, stronger effect = lower value 0.944 | S. cerevisiae deletion strains, locus YLR262C, strain YPT6, stronger effect = lower value 0.84 | S. cerevisiae deletion strains, locus YLR268W, strain sec22, stronger effect = lower value 0.923 | S. cerevisiae deletion strains, locus YLR330W, strain CHS5, stronger effect = lower value 0.962 | S. cerevisiae deletion strains, locus YLR342W, strain FKS1 (second series), stronger effect = lower value 0.887 | S. cerevisiae deletion strains, locus YLR371W, strain rom2, stronger effect = lower value 0.921 | S. cerevisiae deletion strains, locus YLR418C, strain cdc73, stronger effect = lower value 0.893 | S. cerevisiae deletion strains, locus YML016C, strain PPZ1, stronger effect = lower value 0.946 | S. cerevisiae deletion strains, locus YML124C, strain tub3, stronger effect = lower value 0.943 | S. cerevisiae deletion strains, locus YMR263W, strain SAP30, stronger effect = lower value 0.921 | S. cerevisiae deletion strains, locus YMR307W, strain GAS1, stronger effect = lower value 0.616 | S. cerevisiae deletion strains, locus YNL067W, strain RPL9B, stronger effect = lower value 0.921 | S. cerevisiae deletion strains, locus YNL233W, strain BNI4, stronger effect = lower value 0.914 | S. cerevisiae deletion strains, locus YNL307C, strain MCK1, stronger effect = lower value 0.967 | S. cerevisiae deletion strains, locus YNL322C, strain KRE1, stronger effect = lower value 0.937 | S. cerevisiae deletion strains, locus YOL006C, strain TOP1, stronger effect = lower value 0.736 | S. cerevisiae deletion strains, locus YOL012C, strain htz1 0.619 | S. cerevisiae deletion strains, locus YOL147C, strain pex11, stronger effect = lower value 0.942 | S. cerevisiae deletion strains, locus YOR061W, strain CKA2, stronger effect = lower value 0.895 | S. cerevisiae deletion strains, locus YOR069W, strain VPS5, stronger effect = lower value 0.932 | S. cerevisiae deletion strains, locus YOR136W, strain idh2, stronger effect = lower value 0.983 | S. cerevisiae deletion strains, locus YOR231W, strain MKK1, stronger effect = lower value 0.864 | S. cerevisiae deletion strains, locus YOR316C, strain cot1, stronger effect = lower value 0.945 | S. cerevisiae deletion strains, locus YPL256C, strain CLN2, stronger effect = lower value 0.912 | S. cerevisiae deletion strains, locus YPR119W, strain clb2, stronger effect = lower value 0.939 | S. cerevisiae deletion strains, locus YPR167C, strain met16, stronger effect = lower value 0.939 | S. cerevisiae deletion strains, strain wtn01, stronger effect = lower value 0.901
active: S. cerevisiae deletion strains, locus YDL035C, strain GPR1, stronger effect = lower value 0.839 | S. cerevisiae deletion strains, locus YDL134C, strain PPH21, stronger effect = lower value 0.86 | S. cerevisiae deletion strains, locus YDL192W, strain arf1, stronger effect = lower value 0.91 | S. cerevisiae deletion strains, locus YDR318W, strain mcm21, stronger effect = lower value 0.908 | S. cerevisiae deletion strains, locus YDR388W, stronger effect = lower value 0.913 | S. cerevisiae deletion strains, locus YER167W, strain BCK2, stronger effect = lower value 0.904 | S. cerevisiae deletion strains, locus YGL078C, strain dbp3, stronger effect = lower value 0.895 | S. cerevisiae deletion strains, locus YGL086W, strain mad1, stronger effect = lower value 0.923 | S. cerevisiae deletion strains, locus YGR135W, strain pre9, stronger effect = lower value 0.891 | S. cerevisiae deletion strains, locus YGR252W, strain gcn5, stronger effect = lower value 0.684 | S. cerevisiae deletion strains, locus YHR129C, strain ARP1, stronger effect = lower value 0.904 | S. cerevisiae deletion strains, locus YHR200W, strain rpn10, stronger effect = lower value 0.904 | S. cerevisiae deletion strains, locus YIL125W, strain kgd1, stronger effect = lower value 0.896 | S. cerevisiae deletion strains, locus YJR043C, strain POL32, stronger effect = lower value 0.838 | S. cerevisiae deletion strains, locus YLR113W, strain HOG1, stronger effect = lower value 0.777 | S. cerevisiae deletion strains, locus YML032C, strain rad52, stronger effect = lower value 0.83 | S. cerevisiae deletion strains, locus YMR078C, strain ctf18, stronger effect = lower value 0.9 | S. cerevisiae deletion strains, locus YMR223W, strain ubp8, stronger effect = lower value 0.88 | S. cerevisiae deletion strains, locus YNL183C, strain NPR1, stronger effect = lower value 0.827 | S. cerevisiae deletion strains, locus YNL250W, strain rad50, stronger effect = lower value 0.853 | S. cerevisiae deletion strains, locus YNL271C, strain bni1, stronger effect = lower value 0.9 | S. cerevisiae deletion strains, locus YNL298W, strain CLA4, stronger effect = lower value 0.891 | S. cerevisiae deletion strains, locus YNR052C, strain pop2, stronger effect = lower value 0.874 | S. cerevisiae deletion strains, locus YOR144C, strain elg1, stronger effect = lower value 0.933 | S. cerevisiae deletion strains, locus YOR184W, strain ser1, stronger effect = lower value 0.674 | S. cerevisiae deletion strains, locus YPR141C, strain kar3, stronger effect = lower value 0.9 | S. cerevisiae deletion strains, locus YPR163C, strain tif3, stronger effect = lower value 0.893 | S. cerevisiae strains, strain wild type, stronger effect = lower value 0.895
